Assay outcomes from PubChem BioAssay.
Rows were chosen to be rich in hits. Some 7.9% of all compounds tested hit in one or more screens of this group.
SW480 rereplic = A quantitative high throughput screen for small molecules that induce DNA re-replication in SW480 colon adenocarcinoma cells; AID 624297, 2012; SW480 DNA re-replication, Hoechst DNA content imaging, 48 h; Potency, µM (highest dose often 46.1 µM), without a hit: at the top dose re-replication activation, usual class: activators; hit rate 1.8% among 340,000; note: % of control where 0% means no effect; nearly all actives have a fitted effect of over 55% in size
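Quantitative HTS format with DMSO vehicle controls; 48 hr drug incubation at 37 C, then 40 min Hoechst staining and scanning imager measurement at 405 nm excitation.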
KB-3-1 cytotox = qHTS assay for MDR1-selective chemotherapeutics: Primary screen using the parental adenocarcinoma cell KB-3-1 | KB-3-1 viability, CellTiter-Glo ATP luminescence, 72 h | Potency, µM (series often up to 46.1 µM), actives largely listed as cytotoxic | hit rate 1.4% among 400,000 | AID 1347075, 2019; note: % is set by controls: 0 for no effect and ±100 for the full control effect; nearly all actives have a fitted effect of over 60% in size
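Parental KB-3-1 adenocarcinoma cells in phenol-red-free DMEM with 10% FBS were pin-treated with compounds at several concentrations, incubated 72 h at 37 °C, and viability read by CellTiter-Glo luminescence; concentration-effect curves were fitted after normalization.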
HT1080-NT tox = qHTS for induction of synthetic lethality in tumor cells producing 2HG: qHTS for the HT-1080-NT fibrosarcoma cell line; Potency, µM (series often up to 46.1 µM), for the others: top-dose activity, negative = less viability, hits mostly cytotoxic; HT-1080-NT fibrosarcoma viability, CellTiter-Glo ATP luminescence, 48 h; hit rate 1.6% among 360,000;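 note: NT is the 2HG producing partner of a matched IDH1 knockdown line; 0% = DMSO-treated cells and -100% = media-only wells without cells; nearly all actives have a fitted effect of over 55% in size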
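Viability by CellTiter-Glo luminescence after 48 h compound exposure at 37C of HT-1080-NT cells (750/well, RPMI, 5% FBS). % activity scaled between DMSO wells and medium-only wells, then curve-fitted and categorized by curve class.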
KB-V1 MDR tox = qHTS assay for MDR1-selective chemotherapeutics: Primary screen using the drug-selected MDR subline cells KB-V1 | KB-V1 MDR cells viability, CellTiter-Glo, 72 h | Potency, µM (top dose mostly 46.1 µM), hits mostly cytotoxic | hit rate 3.4% among 400,000; note: % is set by controls: 0 for no effect and ±100 for the full control effect; nearly all actives have a fitted effect of over 60% in size
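Cytotoxicity toward P-gp-expressing KB-V1 cells was determined as loss of CellTiter-Glo luminescence after 72 h at 37 degrees C. Compounds were tested in quantitative HTS format across a concentration range, with curves fitted to normalized data.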
HT1080 IDH1KD tx = qHTS for induction of synthetic lethality in tumor cells producing 2HG: qHTS for the HT-1080-IDH1KD cell line; hit rate 2% among 360,000; Potency, µM (series often up to 46.1 µM), without a hit: top-dose activity, negative = toxicity, actives largely listed as cytotoxic; HT-1080 IDH1 knockdown viability, ATP luminescence, 48 h; AID 686971, 2013;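 note: 0% = DMSO wells and -100% = cell-free medium wells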
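HT-1080-IDH1KD cells (IDH1 knocked down), 750/well in RPMI with 5% FBS, treated with compound 48 h at 37 degrees C. Viability by CellTiter-Glo luminescence, normalised to DMSO and no-cell wells; concentration-response curves classed.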
MCF10A rereplic = A quantitative high throughput screen for small molecules that induce DNA re-replication in MCF 10a normal breast cells | MCF 10A DNA re-replication, Hoechst nuclear intensity, 48 h | Potency, µM (titrated, usually from 46.1 µM), for the others: top-dose activity, positive = re-replication, usual class: activators | hit rate 2.9% among 350,000 | AID 624296, 2012; note: % of control where 0% means no effect; nearly all actives have a fitted effect of over 50% in size
Numbers without * were called inactive; i = inactive; ? = inconclusive; . = no result shown; [ ] = remark or other dose. Calls come from the whole dose curve; as a rule, active = well fitted curve in the direction sought with a large enough effect; inconclusive = small, poorly fitted or top-dose-only effect, or another doubt; inactive = no such curve, though single readings can be large; an effect the other way counts as inactive or inconclusive. Potency is the fitted concentration of half-maximal effect.

SMILES | SW480 rereplic | KB-3-1 cytotox | HT1080-NT tox | KB-V1 MDR tox | HT1080 IDH1KD tx | MCF10A rereplic
Cc1ccc(OCC(=O)N/N=C\c2c(C)n(C)c3ccccc23)c([N+](=O)[O-])c1 | 14.6µM* | ? | -29.2% | ? | ? | ?
OCCNc1nc(-c2ccccc2)c2ccccc2n1 | ? | i | -1.6% | i | 1.9% | ?
Cc1nn2cc(-c3cccc(Cl)c3)cnc2c1Cl | 6.51µM* | 13µM* | 0.0% | 5.8µM* | ? | 9.2µM*
O=C(CN1CCN(CCC(=O)Nc2ccccc2F)CC1)Nc1ccc(Cl)cc1 | -3.4% | i | 1.0% | 4.61µM* | -10.4% | 3.2%
CCOC(=O)C1(Cc2cccc(F)c2)CCN(Cc2cnn(CC)c2)CC1 | 3.8% | i | -5.9% | i | ? | ?
CCC(CO)[n+]1c(C)cc(/C=C2\Sc3ccccc3N2Cc2ccccc2)cc1C (stereo not given) | ? | 1.64µM* | 3.26µM* | i | 3.26µM* | ?
Cc1ccc(S(=O)(=O)Nc2ccccc2-c2ccccc2NS(=O)(=O)c2ccc(C)cc2)cc1 | -3.3% | ? | ? | ? | ? | ?
C[C@@H]1COC(=O)[C@H](NC(=O)OCC2c3ccccc3-c3ccccc32)C/C=C\C[C@@H](CC(=O)N(CCO)Cc2ccccc2)C(=O)N1 | 1.5% | i | 9.4% | i | 10.3% | 0.6%
O=C1c2ccccc2C(=O)N1CCCc1c[nH]c2ccccc12 | 25.9% | i | 8.4% | 20.6µM* | -13.9% | ?
Cc1ccsc1-c1cc2nc(NCCCN(C)C)n(C)c(=O)c2s1 | . | i | 5.8µM* | i | ? | .
Clc1ccc2nnnc(-c3ccccc3)c2c1 | ? | 2.59µM* | ? | 10.3µM* | ? | 3.26µM*
O=S(=O)(c1ccccc1)c1nnn2c1nc(NCc1ccc(F)cc1)c1sccc12 | . | i | . | ? | . | .
Clc1ccc(/C=N/Nc2nnc(Cl)c3ccccc23)cc1 | -3.2% | i | 10.1% | i | -5.0% | 22.7%
COc1ccc(-c2cc(C3CCN(c4ccc(C(C)=O)cc4[N+](=O)[O-])CC3)[nH]n2)cc1 | 8.0% | ? | ? | 14.6µM* | ? | 13.5%
O=S(=O)(NCC1CCC(NS(=O)(=O)c2c(F)cccc2F)CC1)c1ccc2c(c1)OCCO2 (stereo not given) | 2.3% | i | . | i | . | ?
CC1CN(C(=O)CCC(=O)NCc2ccccn2)c2ccccc2O1 (stereo not given) | -9.4% | i | -0.3% | i | 7.7% | 1.0%
Cn1nc(-c2ccccn2)nc2c(=O)n(C)c(=O)nc1-2 | 0.82µM* | ? | 1.84µM* | i | 1.64µM* | 2.91µM*
Cc1[nH]n(-c2ccccc2)c(=O)c1/C=N/O | ? | i | ? | i | ? | ?
COc1cc(CNCCCN2CCOCC2)cc(Br)c1OCc1ccc(Cl)cc1 | -2.9% | ? | -28.4% | ? | ? | 13µM*
CCOC(=O)CNC(=O)CSc1ncnc2c1cnn2Cc1ccccc1 | 2.7% | ? | ? | i | 18.4µM* | 13.8%
COc1ccc(Nc2nc(N3CCCCC3)c3ccccc3n2)cc1 | 6.9% | ? | -24.9% | 20.6µM* | ? | 19.1%
CCS(=O)(=O)c1nc(S(=O)(=O)c2ccc(C)cc2)c(N2CCN(CCO)CC2)s1 | 1.4% | i | 15.0% | i | 0.2% | -0.2%
CC(C)(C)N=Cc1c(O)ccc2oc3c(c12)CCCC3 | 3.7% | i | ? | i | 0.0% | 13.6%
COc1ccc(/C=C2/CSC/C(=C/c3ccc(OC)c(OC)c3)C2=O)cc1OC | 2.91µM* | 4.61µM* | 5.8µM* | 1.46µM* | 5.8µM* | ?
CC(C(=O)N=Nc1c(O)[nH]c2ccccc12)n1cnc2ccccc2c1=O (stereo not given) | ? | i | -0.2% | 18.4µM* | -4.4% | ?
SMILES | SW480 rereplic | KB-3-1 cytotox | HT1080-NT tox | KB-V1 MDR tox | HT1080 IDH1KD tx | MCF10A rereplic
COc1ccc(/C=C2/Sc3ccc(C(=O)NCCCN4CCOCC4)cc3NC2=O)cc1OC | 20.6µM* | ? | ? | i | 20.6µM* | 18.4µM*
CCc1nnc(NC(=O)c2nc(SCc3ccccc3F)ncc2Cl)s1 | . | i | . | i | . | .
CCOc1ccc(S(=O)(=O)N2CCOCC2)cc1NC(=O)CCOc1ccc(C(C)(C)C)cc1 | -0.2% | i | -3.4% | i | 2.8% | 6.1%
CCn1ncc(/C=N\NC(=O)COc2cc(C)cc(C)c2)c1C | ? | ? | -1.3% | 11.6µM* | ? | 8.6%
CCOC(=O)C(C)Sc1nnc2c3ccccc3n(C)c2n1 (stereo not given) | -7.6% | i | 10.1% | i | 2.1% | 1.84µM*
CC(C)CC(c1nnnn1CC1CCCO1)N1CCN(c2cccc(Cl)c2)CC1 (stereo not given) | ? | ? | 2.1% | i | 0.2% | ?
CCN(CC)c1ccc(C2C(C(=O)OC(C)C)C(=O)CC(C)(O)C2C(=O)OC(C)C)cc1 (stereo not given) | 0.9% | i | -2.7% | 18.4µM* | -1.7% | 13.7%
C=CCc1c(C)nc(SCc2ccccc2)[nH]c1=O | -5.2% | i | -7.6% | i | -13.3% | 0.1%
COc1cccc(CN2CCC2(C)C(=O)NCc2cccc(C(F)(F)F)c2)c1OC (stereo not given) | . | i | ? | i | ? | .
O=S(=O)(c1ccccc1)[C@@]1(c2ccccc2)C[C@@H]2ON=C(c3cccc(-c4ccccc4)c3)[C@@H]2C1 | 2.4% | i | 13.0% | ? | 6.2% | 13.8%
O=c1c2ccccc2[nH]c2ccc(O)cc12 | 23.1µM* | i | 3.2% | i | -1.8% | -11.6%
C=CC[C@@H](Cc1ccc(F)cc1)C(=O)OC[C@@H]1CCCN1C(=O)[C@H](CC=C)CC(=O)N(CCO)Cc1ccccc1 | 0.8% | ? | -19.9% | 20.6µM* | -6.6% | 0.7%
O=C(NNc1cc(N2CCOCC2)nc(N2CCOCC2)n1)c1ccc(Cl)c(Cl)c1 | 107.4% | i | 4.2% | 11.6µM* | 1.8% | -44.1%
CCN1C(=O)c2cccc3c(NS(=O)(=O)c4ccc(NC(C)=O)cc4)ccc1c23 | 0.5% | ? | -17.8% | i | -10.6% | ?
O=c1c2ccccc2nc(N/N=C/c2c(O)ccc3ccccc23)n1O | ? | ? | ? | i | ? | 3.26µM*
CN1C(=O)C(Cl)(Cl)C(=O)c2ccccc21 | ? | i | 18.4µM* | i | ? | ?
